Test results as given in PubChem BioAssay (NCI).
This is part of a sample that, as a whole, favours compounds with a hit. Of some 83,000 tested, about 20% had one in any assay.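 Growth was measured after 48 h exposure to one concentration of compound in 96-well plates. Values under 10 count as active.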 Unmarked numbers belong to inactive results. Activity calls are given as the source filed them.

Key:
Test in all cases: NCI-60 one-dose screen, 48 h (100 = growth as untreated, 0 = no growth, -100 = all killed)
Conditions in all cases: 10 µM unless noted
[1] = test system: SK-MEL-2 melanoma
[2] = test system: EKVX NSCLC
[3] = test system: SN12C renal
[4] = test system: UO-31 renal
[5] = test system: TK-10 renal
[6] = test system: ACHN renal
[7] = test system: CAKI-1 renal
[8] = test system: A498 renal
[9] = test system: CCRF-CEM leukemia
[10] = test system: MOLT-4 leukemia

Structure (SMILES) | growth [1] | growth [2] | growth [3] | growth [4] | growth [5] | growth [6] | growth [7] | growth [8] | growth [9] | growth [10]
COc1ccc(OC)c(-c2nc(SCC(=O)c3ccc(C#N)cc3)[nH]c(=O)c2C#N)c1 | 104% | 105% | 107% | 76.9% | 103% | 97.7% | 96.8% | 106% | 106% | 103%
CCOC(=O)c1cc(C)n(-c2ccc(C(=O)O)cc2)c1C | 32% | 118% | 87.9% | 86.7% | 93.5% | 2.34% (active) | 79.7% | 111% | 92.2% | 92.3%
O=C1c2ccccc2-c2c1c1c(=O)[nH]c3ccccc3c1n2Cc1ccccc1 | 75.2% | 51.9% | 69.9% | 78.3% | 75.7% | 46.6% | 2.5% (active) | 0.459% (active) | 87.4% | 64.9%
OCCn1cc(-c2nc(-c3c[nH]c4ncccc34)cs2)c2cc(F)ccc21 | 66.2% | 37.2% | 80.3% | 39.4% | 62.1% | 65.8% | 70.7% | 23% | 56% | 54.5%
Cc1ccc(-c2nc(N3CCCNCC3)c3oc(-c4ccccc4)nc3n2)cc1 | -67.2% (active) | 38.2% | -85.1% (active) | -99% (active) | -95.9% (active) | -98.8% (active) | -71% (active) | 93.4% | -71% (active) | -73.2% (active)
COCCOc1cc2ncnc(N3CCN(c4ncc(S(=O)(=O)N5CCCCC5)cn4)CC3)c2cc1OCCOC | 105% | 104% | 104% | 78.1% | 106% | 115% | 101% | 92.1% | 84.5% | 91.9%
Fc1cccc(Oc2ccc(Nc3ncnc4ccc(OCCCN5CCOCC5)cc34)cc2Cl)c1 | 93.3% | 20.7% | 82.9% | 30.4% | 26.4% | 32.3% | 30.4% | -4.84% (active) | 58.8% | 53.9%
CS(=O)(=O)Nc1cc(-c2ccc3ncnc(Nc4ccc5c(cnn5Cc5ccc(F)cc5)c4)c3c2)cnc1Cl | 3.86% (active) | 62.5% | 35.6% | 46.5% | 38.3% | 70.6% | 25.7% | -23.2% (active) | 31.2% | 21.2%
Oc1c(I)cc(I)cc1CNCCN(Cc1ccccn1)Cc1ccccn1 | -52.4% (active) | -10.3% (active) | 16% | -89.4% (active) | -91.5% (active) | -84% (active) | -92.2% (active) | -88.2% (active) | -10.1% (active) | -29.5% (active)
CCCCCC(/C=N\NC(=S)N/N=C/C(=C/c1ccccc1)CCCCC)=C\c1ccccc1 | 80.9% | 76.6% | 68.1% | 45.4% | 87.3% | 69.3% | 42.1% | 70.1% | 31.1% | 42%
O=C(CSc1oc(-c2ccccc2)nc1S(=O)(=O)c1ccccc1)Nc1ccc(F)cc1 | 87.6% | 78.2% | 89% | 76.8% | 91.8% | 80.2% | 73.1% | 82.6% | 84.7% | 73.3%
CCOC(=O)n1ccn(C)c1=S | 97.8% | 100% | 105% | 80.7% | 98.6% | 99.3% | 95.4% | 115% | 98% | 103%
O=C(/C=C/c1ccco1)Nc1ncc(Cc2cccc(C(F)(F)F)c2)s1 | 23.4% | 25% | 20.9% | 11.8% | 33.6% | 11.7% | 20.5% | -6.36% (active) | 14.5% | 14%
CN1CCN(c2cc(Nc3cc(C4CC4)[nH]n3)nc(Nc3ccc(CC(=O)NCc4cccc(F)c4)cc3)n2)CC1 | 48.9% | 50.3% | 23.5% | 36.8% | 34.5% | 45.9% | 5.36% (active) | -28.7% (active) | 36.8% | 16%
